Screening results (PubChem BioAssay)
In the library only some 1.2% were active in any assay of this set; here they are far more common.
NS1 function inh: inhibitors of influenza NS1 protein function; Potency, µM (highest dose often 46.1 µM), without a hit: at the highest dose activity, positive = more growth; 270,000 compounds, 0.4% hits; AID 2326; calls by dose curve; note: actives are rising curves; nearly all actives have a fitted effect of over 50% in size
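OD600 was taken as the measure of yeast growth restored by compound in an NS1-expressing S. cerevisiae strain. Cells had been washed out of glucose medium and diluted 1:100 into galactose -URA medium, pH 6.0.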
AMA1 RON2 block: disrupts binding of P. falciparum AMA1 to RON2. AlphaScreen AMA1-biotinylated RON2 peptide binding. Potency, µM (doses to about 58.2 µM), inactives show at the highest dose activity change, negative = inhibition, usual class: inhibitors. 360,000 compounds, 0.2% hits. AID 720542;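 note: 0% = vehicle wells and -100% = peptide control; nearly all actives have a fitted effect of over 45% in size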
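AMA1 (3D7) with his tag at 25 nM final met compounds first, then biotinylated RON2 peptide at 25 nM; detection used donor plus acceptor beads, 10 µg/mL apiece, read by AlphaScreen after 30 min at room temperature.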
TbPYK inhibitor: T. brucei pyruvate kinase inhibition | TbPYK enzyme, Kinase-Glo Plus ATP luminescence, 45 min | Q57TT1 | 410,000 compounds, 0.12% hits | AID 624173 | Potency, µM (highest dose often 76.8 µM), for the others: at the highest dose activity, negative = inhibition, hits mostly inhibitors; note: % is set by controls: 0 for no effect and ±100 for the full control effect; nearly all actives have a fitted effect of over 50% in size
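Quantitative HTS: titrated library compounds versus trypanosomal pyruvate kinase in TEA buffer (pH 7.2) containing KCl, MgCl2, BSA and Tween-20. Reactions were initiated with ADP, 130 uM final. Kinase-Glo Plus luminescence was read after 45 min at RT.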
FBPA Giardia inh: inhibitors of Giardia lamblia fructose-1,6-bisphosphate aldolase; purified Giardia FBPA; 290,000 compounds, 0.71% hits; Potency, µM (titrated, usually from 59.6 µM), inactives show at the highest dose activity, negative = inhibition, usual class: inhibitors; note: % is set by controls: 0 for no effect and ±100 for the full control effect; nearly all actives have a fitted effect of over 55% in size
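Giardia FBPA (40 nM reagent) was preincubated 10 min at RT with compound (up to 57.5 uM final), then substrate plus GAPDH/TPI/NAD/arsenate coupling system with diaphorase/resazurin was added; resorufin fluorescence (525/598 nm) was read after 20 min.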
LmPK inhibitor: inhibitors of Leishmania mexicana pyruvate kinase. 290,000 compounds, 0.37% hits. AID 1721. Potency, µM (doses to about 57.5 µM), for the others: top-dose activity change, negative = inhibition, most hits filed as inhibitors. Q27686. purified LmPK, Kinase-Glo ATP luminescence, 1 h; note: % is set by controls: 0 for no effect and ±100 for the full control effect
Target sequence (Q27686 whole entry, looked up): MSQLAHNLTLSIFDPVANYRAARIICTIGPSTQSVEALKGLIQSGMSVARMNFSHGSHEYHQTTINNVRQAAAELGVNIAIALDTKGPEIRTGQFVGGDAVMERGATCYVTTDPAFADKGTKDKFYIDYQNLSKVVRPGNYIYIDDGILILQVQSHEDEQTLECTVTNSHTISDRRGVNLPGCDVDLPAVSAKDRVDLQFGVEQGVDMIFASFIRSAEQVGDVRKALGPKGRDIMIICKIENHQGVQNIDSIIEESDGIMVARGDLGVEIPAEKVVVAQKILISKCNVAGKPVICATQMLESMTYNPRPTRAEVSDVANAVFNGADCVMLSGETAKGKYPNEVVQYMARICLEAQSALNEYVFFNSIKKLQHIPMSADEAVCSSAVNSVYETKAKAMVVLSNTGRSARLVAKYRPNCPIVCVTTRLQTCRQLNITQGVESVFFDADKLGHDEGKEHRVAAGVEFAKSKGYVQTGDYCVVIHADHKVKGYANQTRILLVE
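Purified LmPK (0.1 nM) converted ADP (0.1 mM) to ATP with PEP (0.5 mM) in imidazole buffer pH 7.2 with KCl and MgCl2, 1 h at room temperature. ATP was read by Kinase-Glo luminescence; data normalized to uninhibited and no-enzyme controls.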
The depositor's hits bear a star; ? = inconclusive; / = not tested or not shown; [ ] = another dose, or the depositor's remark. Unless noted, calls come from the whole dose curve; as a rule, active = well fitted curve in the direction sought with a large enough effect; inconclusive = small, poorly fitted or top-dose-only effect, or another doubt; inactive = no such curve, though single readings can be large; an effect the other way counts as inactive or inconclusive. Potency is the fitted concentration of half-maximal effect.

SMILES | NS1 function inh | AMA1 RON2 block | TbPYK inhibitor | FBPA Giardia inh | LmPK inhibitor
Cc1ccc(-c2nc(N)s[n+]2-c2ccccc2)cc1 | 24% | -7% | ? | ? | 32µM*
Oc1ccc2ccccc2c1C=NC12CN3CCN(CN(C3)C1)C2 | -10% | 60% | -2% | 14µM* | -4%
CNNC | / | / | / | 11µM* | /
CN(C)c1ccc(C(CNS(=O)(=O)c2ccc(F)c(F)c2)c2c[nH]c3ccccc23)cc1 (stereo unspecified) | 11% | 14µM* | 5% | -3% | -3%
c1ccc(-c2cn(C[C@H]3CC[C@@H]([C@@H]4CC[C@H](Cn5cc(-c6ccccn6)nn5)O4)O3)nn2)nc1 | 0% | 1µM* | 1% | 4% | -4%
CCCCCCN1CCN(c2ccc(Cl)cc2)CC1 | / | 35µM* | -3% | ? | -4%
CCCC1=NN(c2ccc([N+](=O)[O-])cc2)C(=O)/C1=C/N(C)C | -12% | 7% | -7% | -8% | -23%
CCCCC/C=C/C/C=C/CCCCCCCC(=O)NC(C)c1ccccc1 (stereo unspecified) | / | / | -2% | / | /
CN(CC(=O)O)Cc1c(O)c(Cl)cc(Cl)c1Cl | -3% | / | / | / | /
Oc1cccc2c(NC(=S)Nc3ccc(SC(F)F)cc3)cccc12 | -29% | 29% | -4% | 1.8µM* | 3%
COC(=O)C1CCN(c2csc3ccc(C)cc3c2=O)CC1 | / | / | -9% | / | /
Cc1ccc(-c2cc(-c3ccc(C)o3)nc(N)c2C#N)cc1 | -64% | 6% | 28µM* | ? | -24%
CSCC[C@H](NC(=O)[C@H](CC(C)C)NC(=O)CCNC(=O)[C@@H](NC(=O)[C@H](Cc1ccccc1)NC(=O)[C@H](CO)NC(=O)[C@@H](N)CC(=O)O)C(C)C)C(N)=O | / | / | / | 0% | /
CN1CC(C(=O)c2ccc(Cl)cc2)C(c2ccc(Cl)cc2Cl)C1 (stereo unspecified) | -8% | 32µM* | -8% | -8% | 7%
Cc1ccc(S(=O)(=O)n2c(N)nc3ccccc32)cc1 | 3% | 0% | 4% | 0% | 2%
CC1=NN(c2ccc([N+](=O)[O-])cc2)C(=O)/C1=C\N(C)C | 1% | -4%[2.32 µM] | -19% | 0% | 16µM*
CCN(CC)CCC(c1ccc(N(C)C)cc1)c1c(OC)cc(OC)c2c(-c3ccccc3)cc(=O)oc12 (stereo unspecified) | -21% | 18µM* | -7% | -5% | 8%
c1ccc(-c2nc3cc4ccccc4cc3[nH]2)nc1 | -2% | 30% | -19% | -21% | 16µM*
COC(=O)c1nn(-c2ccc(-c3ccccc3)cc2)cc1O | -23% | 11% | -17% | 4% | 16µM*
CCN1CCN(c2ccc(NS(=O)(=O)c3c(C)nc4sccn4c3=O)cc2Cl)CC1 | / | / | 8% | / | /
CN(Cc1ccon1)Cc1cn(C)nc1-c1ccc(Oc2ccccc2)cc1 | -5% | -21% | -11% | -11% | 4%
c1csc(CNc2ccnc(-c3ccoc3)n2)c1 | / | / | / | -10% | /
Cc1[nH][nH]c(=O)c1C(c1cc([N+](=O)[O-])ccc1O)c1c(C)[nH][nH]c1=O | -6% | -4% | -5% | ? | 1%
S=c1[nH]nc(CSc2nc3ccccc3s2)n1C1CCCCC1 | 15% | 25% | ? | 24% | 11µM*
CCOC(=O)CNC(=O)C(Cc1ccccc1)NC(=O)OCc1ccccc1 (stereo unspecified) | / | 0% | 0% | 3% | 14µM*
SMILES | NS1 function inh | AMA1 RON2 block | TbPYK inhibitor | FBPA Giardia inh | LmPK inhibitor
COc1ccc(O)c(/C=N/n2c(-c3ccco3)csc2=Nc2cccnc2)c1 | 8% | 43% | -1% | 1% | 2%
S=c1[nH]nc(COc2ccccc2)n1Cc1ccccc1 | 5% | 23% | ? | 2% | -22%
COc1c(O)cc2c(c1O)C1OC(CO)C(O)C(O)C1OC2=O (stereo unspecified) | / | 0% | 4% | / | /
CSc1cccc(NC(=O)C2CCN(c3ncnc4c3nc3n4CCCCC3)CC2)c1 | / | / | -16% | / | /
Cc1[nH][nH]c(=O)c1C(c1c(C)[nH][nH]c1=O)c1cn(C)c2ccccc12 | 1% | -9% | -6% | 2.8µM* | -3%
CC1(C)OC[C@@H]2O[C@@]3(C(=O)O)OC(C)(C)O[C@@H]3[C@@H]2O1 | / | / | 3% | / | /
